The source of these data is PubChem BioAssay (NCATS).

This test is described as follows: Cell Proliferation Assay against the HBL1 Cell Line (AID 651646).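 Note: cells exposed to compound for 48 h before reading.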 Conditions: HBL1 DLBCL cells; at 46.1 µM (top of the series). The text has this: One class of targeted therapeutics showing early clinical success in killing of ABC DLBCL lines are small molecule inhibitors of the Bruton tyrosine kinase (BTK) 11.
Prior to any combination assays, using an NCATS developed oncology compound library called the Mechanism of Interrogation Plate (MIPE), two well studied ABC DLBCL lines (TMD8 and HBL1) were screened using a cell viability assay (CellTiterGlo) and a 12-point titration series for each single agent. These initial experiments offered insight into the concentration range that offered the best coverage of activity and non-activity to assure relevant data is generated. In addition to the viability signature associated with this library, we examined the apoptotic response of each agent versus the TMD8 line as judged by caspase 3/7 activation. Activity was assayed at both 8 and 16 hour time-points to gain an appreciation of which agents induced an apoptotic response in a reasonable timeframe from a therapeutic exposure perspective. MIPE was also assayed for single agent viability in a human mesenchymal stem cell (hMSC) line as a surrogate of each library member's potential therapeutic index.
A total of 500 log growing HBL1 cells are seeded per well in 5 uL of a RPMI with glutamine (or Glutamax), without phenol red plus 5% FBS and 1X Pen/Strep into 1536 -solid white high base tissue culture treated Greiner One Bio Plates (789173-F) using a multidrop combi dispenser and a small sterile cassette. Compounds and controls totaling 23nL per well (negative control DMSO and positive control 9.2 uM Bortezomib-final) are immediately added to the plates using a 1536 head pin tool from Kalypsys. The plates are then covered with stainless steel gasket lids from Kalypsys and incubated for 48 hours at 37C under 95% relative humidity with 5% CO2. After 48 hours, the plates are removed and allowed to reach room temperature before 3 uL of Cell Titer Glo reagent (Promega) is added using an Aurora Flying Reagent Dispenser Bioraptor. The plates are then spun at 1000 rpms to remove bubbles and incubated for 15 minutes at room temperature before read on a ViewLux using a luminescent filter with a 10 second exposure. The relative luciferase units are used to calculated percent activity using DMSO as 100% and Bortezomib as 0%.
`CC1=C[C@@H]2[C@@H]([C@@H](O)C[C@@]3(C)[C@H]2C[C@@H](C)[C@]3(O)C(=O)CO)[C@@]2(C)Cc3cnn(-c4ccccc4)c3C=C12`: the viability, percent of control is 2.33%.

Take `Cn1cc(-c2ccc3nnc(Sc4ccc5ncccc5c4)n3n2)cn1`: the viability, percent of control turned out to be 119%. As for `O=C(O)c1ccc(O)c2ncc(N3CCOCC3)cc12`, the viability, percent of control turned out to be 74%. In the case of `O=C(O)Cc1cccc(OCCCN(Cc2cccc(C(F)(F)F)c2Cl)CC(c2ccccc2)c2ccccc2)c1` it was 12.9%; in that of `O=C(Nc1cccc(Cl)c1)Nc1ncc(CCNc2ncnc3ccsc23)s1`, 2.32%; in that of `CNC(=O)c1cc(Oc2ccc(NC(=O)Nc3ccc(Cl)c(C(F)(F)F)c3)c(F)c2)ccn1`, 4.87%. Consider `OCCn1cc(-c2ccc3c(c2)CCC3=NO)c(-c2ccncc2)n1`, for which the viability, percent of control was determined as 133%.

`CCCCn1c(=O)n(Cc2ccccc2F)c(=O)c2[nH]c(Cc3ccc(NC(C)=O)cc3)nc21`: the viability, percent of control worked out at 4.28%.

As to `Cc1nn(Cc2ccccc2Cl)c(C)c1CN(C)CC(O)COc1ccc(Cl)cc1` (stereo not given), the viability, percent of control stood at 2.62%.

For the compound `Cc1cccc(Nc2nc(N[C@@H]3CCCC[C@H]3N)ncc2C(N)=O)c1`, the viability, percent of control stood at 2.69%. For `COc1cc2nccc(Oc3ccc(NC(=O)Nc4cc(C)on4)c(Cl)c3)c2cc1OC`, the viability, percent of control turned out to be 26.7%. As for `CCCCOCCOc1nc(-c2ccc(C(=O)O)c(F)c2)sc1C`, the viability, percent of control came out at 84.4%. For `Cc1csc(-c2nnc(Nc3ccc(Oc4ncccc4-c4ccnc(N)n4)cc3)c3ccccc23)c1`, the viability, percent of control is 63.2%.

With `CC(=O)Nc1cccc(-n2c(=O)n(C3CC3)c(=O)c3c(Nc4ccc(I)cc4F)n(C)c(=O)c(C)c32)c1`, the viability, percent of control is 6.64%. Take `O=C(Nc1ccc(OC(F)(F)F)cc1)c1sccc1NCc1ccnc2ccccc12`: the viability, percent of control came to 26%. `CCCCc1ccc(NS(=O)(=O)c2ccc(C)c(C(=O)N3CCN(c4cccc(C)c4C)CC3)c2)cc1`: the viability, percent of control came to 6.19%.

For the compound `CCCCCCCCCCCCCC(=O)N[C@H](CO)[C@H](O)c1ccc([N+](=O)[O-])cc1`, the viability, percent of control came to 21.7%. Take `CCNC(=O)c1noc(-c2cc(C(C)C)c(O)cc2O)c1-c1ccc(CN2CCOCC2)cc1`: the viability, percent of control is 47.2%. As for `CCC=CC[C@H]1C(=O)CC[C@@H]1CC(=O)OC`, the figure is 109%.

In the case of `CC(=O)NCCC(=O)N[C@@H](CCC(N)=O)C(=O)N[C@@H](CO)C(=O)N[C@@H](CCC(N)=O)C(=O)N[C@@H](CCC(N)=O)C(=O)N[C@H](C(=O)N[C@@H](Cc1ccccc1)C(=O)N[C@]1(C)CCCCCCC=CCCC[C@@](C)(C(=O)N[C@@H](CCC(N)=O)C(=O)N[C@@H](CC(N)=O)C(N)=O)NC(=O)[C@H](CC(C)C)NC(=O)[C@H](CC(C)C)NC(=O)[C@@H](CCCNC(=N)N)NC(=O)[C@H](Cc2c[nH]c3ccccc23)NC(=O)[C@H](CC(C)C)NC(=O)[C@H](CC(N)=O)NC1=O)[C@H](C)O`, the viability, percent of control turned out to be 3.58%. Turning to `CN1C(=O)C(Cc2c[nH]c3ccccc23)NC1=S` (stereo not given), the viability, percent of control is 98.6%. In the case of `CC(O)=C(C#N)C(=O)Nc1ccc(C(F)(F)F)cc1` it was 56.6%. In the case of `COc1cccc(OC)c1-c1cc(C(=O)NC2(C(=O)O)C3CC4CC(C3)CC2C4)nn1-c1ccnc2cc(Cl)ccc12` (stereo not given), the viability, percent of control came out at 3.08%. With `Cc1cc2c(cc1C1(c3ccc(C(=O)O)cn3)CC1)C(C)(C)CCC2(C)C`, the viability, percent of control was found to be 48.2%.

With `CC(C)C[C@@H](C(=O)N[C@H](C(=O)OC1CCCC1)c1ccccc1)[C@H](O)C(=O)NO`, the viability, percent of control is 6.68%. As for `CNC(=O)c1cc(COc2nnc(Nc3ccc(Cl)cc3)c3ccoc23)ccn1`, the figure is 6.77%. As for `O=C1C(CCC(O)c2ccc(F)cc2)C(c2ccc(O)cc2)N1c1ccc(F)cc1` (stereo not given), the figure is 68%; as for `CN(C)CCCNC(=O)c1ccc(-c2cc(O)c3ncccc3c2)cc1`, 31%. Regarding `Cc1ccc(C(=O)N(CCCN)[C@@H](c2nc3cc(Cl)ccc3c(=O)n2Cc2ccccc2)C(C)C)cc1`, the viability, percent of control turned out to be 1.66%. As for `COc1cc2c(cc1OC)CC(=O)N(CCCN(C)C[C@H]1Cc3cc(OC)c(OC)cc31)CC2`, the figure is 122%; as for `COc1ccc(CCN(C)CCCOc2ccc(S(=O)(=O)c3[nH]c4ccccc4c3C(C)C)cc2)cc1OC`, 7.05%. As to `CCN(CC)CCCCNc1nc2cc(Cl)c(Cl)cc2nc1-c1ccc(-c2cccs2)s1`, the viability, percent of control turned out to be 1.92%. For `CCC(=O)N1CCN(c2ccc(-n3c(=O)ccc4cnc5ccc(-c6cnc7ccccc7c6)cc5c43)cc2C(F)(F)F)CC1`, the viability, percent of control amounted to 4.82%. As for `CN(C)CCN(C)C(=O)c1ccc(NC(=O)Nc2ccc(-c3nc(N4CCOCC4)c4ccn(CC(F)(F)F)c4n3)cc2)cc1`, the figure is 1.25%; as for `Nc1ccc(-c2ccc3ncc4ccc(=O)n(-c5cccc(C(F)(F)F)c5)c4c3c2)cn1`, 8.06%.

On to `Cc1ccc(NC(=O)c2ccc(CN3CCN(C)CC3)cc2)cc1Nc1nc(-c2cccnc2)cs1`, for which the viability, percent of control came out at 11%. In the case of `CCc1cc(-c2n[nH]c(C)c2-c2ccc3c(c2)OCCO3)c(O)cc1O` it was 34.6%; in that of `COc1nc(C)cnc1NS(=O)(=O)c1cccnc1-c1ccc(-c2nnco2)cc1`, 92.3%.

As for `NC(=O)c1ccc(N(C(N)=O)c2c(F)cccc2F)nc1-c1ccc(F)cc1F`, the viability, percent of control amounted to 110%. `COC(=O)Nc1ccc(-c2nc(N3CCOCC3)c3cnn(C4CCN(C(=O)OC)CC4)c3n2)cc1`: the viability, percent of control was 51.1%.
